In PubChem BioAssay AID504546 (Broad Institute, 2011) one finds outcome data, which are given here for 14 molecules.

Results filed as inconclusive are left out. Calls of active or inactive are those of the source.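 The calls were made as follows: active = every repeat run fits a falling-signal curve with half-maximal potency within ten times top tested dose; inconclusive = runs disagree, or flat moderate drop, or poor fit; inactive = every run inactive, including signal moving upward.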

The nature of the assay: ADP-Glo luciferase signal interference – biochemical, luminescence, cherry-picked samples, set 2, artefact control for CDK5 inhibitor project, dose response (AID 504546). As to conditions: ADP-Glo detection reagent counter screen, 5 uM ADP; series mostly up to 30 µM. A general note: ADP-Glo first removes unused ATP, then detects ADP through luciferase.
Turning to `O=C(O)c1ccc(/C=N/Nc2ncc(C(F)(F)F)cc2Cl)cc1`, the molecule was called inactive.

In the case of `Oc1ccc(/C=N/Nc2ccc(C(F)(F)F)cn2)cc1`, the call was inactive. Consider `CC(C)n1cnc2c(NCc3ccc(S(N)(=O)=O)cc3)nc(NCc3ccc(S(N)(=O)=O)cc3)nc21`, for which the outcome was inactive. As for `Nc1cc2c(cc1[N+](=O)[O-])-c1ccccc1C2=NO`, the call was inactive. On to `CC(C)n1cnc2c(Nc3cccc(F)c3)nc(NCCO)nc21`, for which the result was inactive. Regarding `COc1ccc(S(=O)(=O)Nc2c(C(=O)O)[nH]c3ccc(OC)cc23)c(OC)c1`, the result was inactive.

Turning to `CC1(C)Cc2c(ccc3ccccc23)C(=O)N1`, the call was inactive. For `Clc1cncc(Cl)c1N/N=C/c1ccccc1`, the result was inactive. For `CCc1cc(C(=O)c2ccc(OC)cc2)c(N)s1` the value was “inactive”; for `Cc1ccc2nc(NCc3ccccc3)c(C#N)cc2c1`, “inactive”. Turning to `NC(=O)c1cc([N+](=O)[O-])c(Cl)cc1NCc1cccnc1`, the molecule was classed as inactive.

For `Cc1[nH]nc2c1-c1nc3ccccc3nc1C(C)(C)C2`, the molecule was classed as inactive.

Regarding `Nc1nc(Nc2cccc(Cl)c2)nc(NCCO)c1[N+](=O)[O-]`, the molecule was classed as inactive. As for `COc1ccc2nc3c(cc2c1)c(NC(=O)CC(C)C)nn3CC(C)C`, the result was inactive.
